Reference: the supplement of paper PMC10849652
The full data set covers some 8,800 targets. This sample favours those with a hit. About 0.5% of all pairs of compound and target were hits.

Assays:
Test in all cases: log2 fold change, soluble protein after heating vs DMSO (PISA); higher = thermal stabilisation; K562 lysate, 10 uM; active = over 0.2 and 3.5 SD of the protein, either way, in both replicates (recomputed)
lapatinib = compound: CS(=O)(=O)CCNCc1ccc(-c2ccc3ncnc(Nc4ccc(OCc5cccc(F)c5)c(Cl)c4)c3c2)o1 [lapatinib]
Procedure, shortened: (§1)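 Log-two fold change in thermal stability relative to solvent controls is reported from duplicates. For each sample, crude K562 extract from dounce-homogenised pellets in PBS pH 7.4 with 1 mM MgCl2, at 1 mg/mL protein, was treated with 10 μM compound for 30 min. Aliquots heated for 3 min across 48°C-58°C were pooled, brought to 0.5% NP-40 at 4°C and cleared at 21,000xg for 90 min. The supernatant was quantified by TMTpro 16plex LC-MS/MS with channel sums equalised.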

pictilisib = compound: CS(=O)(=O)N1CCN(Cc2cc3nc(-c4cccc5[nH]ncc45)nc(N4CCOCC4)c3s2)CC1 [pictilisib]
Procedure, shortened: as §1

[1] = compound: C[C@H](C1=CC=C(C=C1)C(=O)NC2=C3C=CNC3=NC=C2)N
Procedure, shortened: as §1

duvelisib = compound: C[C@H](Nc1ncnc2nc[nH]c12)c1cc2cccc(Cl)c2c(=O)n1-c1ccccc1 [duvelisib]
Procedure, shortened: as §1

gandotinib = compound: Cc1cc(Nc2cc(CN3CCOCC3)c3nc(C)c(Cc4ccc(Cl)cc4F)n3n2)n[nH]1 [gandotinib]
Procedure, shortened: as §1

tozasertib = compound: Cc1cc(Nc2cc(N3CCN(C)CC3)nc(Sc3ccc(NC(=O)C4CC4)cc3)n2)n[nH]1 [tozasertib]
Procedure, shortened: as §1

bafetinib = compound: Cc1ccc(NC(=O)c2ccc(CN3CC[C@H](N(C)C)C3)c(C(F)(F)F)c2)cc1Nc1nccc(-c2cncnc2)n1 [bafetinib]
Procedure, shortened: as §1

[2] = compound: Cc1cccc(CC(=O)N2CCc3c2ccc(-c2cn(C)c4ncnc(N)c24)c3F)n1
Procedure, shortened: as §1

nilotinib = compound: Cc1cn(-c2cc(NC(=O)c3ccc(C)c(Nc4nccc(-c5cccnc5)n4)c3)cc(C(F)(F)F)c2)cn1 [nilotinib]
Procedure, shortened: as §1

[3] = compound: Cc1nc(Nc2n[nH]c3c2CN(C(=O)N[C@H](CN(C)C)c2ccccc2)C3(C)C)c2sccc2n1
Procedure, shortened: as §1

dasatinib = compound: Cc1nc(Nc2ncc(C(=O)Nc3c(C)cccc3Cl)s2)cc(N2CCN(CCO)CC2)n1 [dasatinib]
Procedure, shortened: as §1

[4] = compound: Cc1ncc(-c2ccnc(Nc3ccc(S(C)(=O)=O)cc3)n2)n1C(C)C
Procedure, shortened: as §1

[5] = compound: Cn1cc(-c2ccc3c(c2)CCN3C(=O)Cc2cccc(C(F)(F)F)c2)c2c(N)ncnc21
Procedure, shortened: as §1

tipifarnib = compound: Cn1cncc1[C@@](N)(c1ccc(Cl)cc1)c1ccc2c(c1)c(-c1cccc(Cl)c1)cc(=O)n2C [tipifarnib]
Procedure, shortened: as §1

[6] = compound: NC(=O)c1cnc(N[C@@H]2CCCC[C@@H]2N)nc1Nc1cccc(-n2nccn2)c1
Procedure, shortened: as §1

[7] = compound: NC1(c2ccc(-c3nc4ccn5c(=O)[nH]nc5c4cc3-c3ccccc3)cc2)CCC1
Procedure, shortened: as §1

crizotinib = compound: C[C@@H](Oc1cc(-c2cnn(C3CCNCC3)c2)cnc1N)c1c(Cl)ccc(F)c1Cl [crizotinib]
Procedure, shortened: as §1

doramapimod = compound: Cc1ccc(-n2nc(C(C)(C)C)cc2NC(=O)Nc2ccc(OCCN3CCOCC3)c3ccccc23)cc1 [doramapimod]
Procedure, shortened: as §1

quisinostat = compound: Cn1cc(CNCC2CCN(c3ncc(C(=O)NO)cn3)CC2)c2ccccc21 [quisinostat]
Procedure, shortened: as §1

[8] = compound: NC(=O)Nc1cc(-c2cccc(F)c2)sc1C(=O)N[C@H]1CCCNC1
Procedure, shortened: as §1

Measured: log2 fold change

ARMCX5 (UniProt Q6P1M9)
inactive: lapatinib -0.033 | pictilisib 0.04 | [1] -0.001 | duvelisib -0.114 | gandotinib 0.001 | tozasertib 0.032 | bafetinib -0.104 | [2] 0.078 | nilotinib 0.035 | [3] 0.009 | dasatinib -0.039 | [4] 0.037 | [5] -0.07 | tipifarnib -0.023 | [6] 0.02 | [7] -0.027

ALG3 (UniProt Q92685)
inactive: lapatinib -0.069 | pictilisib 0.031 | crizotinib -0.057 | [1] -0.15 | duvelisib -0.104 | gandotinib 0 | tozasertib -0.04 | doramapimod 0.037 | bafetinib -0.061 | [2] 0.261 | dasatinib -0.049 | [5] 0.068 | quisinostat 0.077 | [8] -0.017 | [6] 0.092 | [7] -0.036

ABL1 isoform 2 (UniProt P00519)
UniProt P00519, sequence (P00519 whole entry, looked up): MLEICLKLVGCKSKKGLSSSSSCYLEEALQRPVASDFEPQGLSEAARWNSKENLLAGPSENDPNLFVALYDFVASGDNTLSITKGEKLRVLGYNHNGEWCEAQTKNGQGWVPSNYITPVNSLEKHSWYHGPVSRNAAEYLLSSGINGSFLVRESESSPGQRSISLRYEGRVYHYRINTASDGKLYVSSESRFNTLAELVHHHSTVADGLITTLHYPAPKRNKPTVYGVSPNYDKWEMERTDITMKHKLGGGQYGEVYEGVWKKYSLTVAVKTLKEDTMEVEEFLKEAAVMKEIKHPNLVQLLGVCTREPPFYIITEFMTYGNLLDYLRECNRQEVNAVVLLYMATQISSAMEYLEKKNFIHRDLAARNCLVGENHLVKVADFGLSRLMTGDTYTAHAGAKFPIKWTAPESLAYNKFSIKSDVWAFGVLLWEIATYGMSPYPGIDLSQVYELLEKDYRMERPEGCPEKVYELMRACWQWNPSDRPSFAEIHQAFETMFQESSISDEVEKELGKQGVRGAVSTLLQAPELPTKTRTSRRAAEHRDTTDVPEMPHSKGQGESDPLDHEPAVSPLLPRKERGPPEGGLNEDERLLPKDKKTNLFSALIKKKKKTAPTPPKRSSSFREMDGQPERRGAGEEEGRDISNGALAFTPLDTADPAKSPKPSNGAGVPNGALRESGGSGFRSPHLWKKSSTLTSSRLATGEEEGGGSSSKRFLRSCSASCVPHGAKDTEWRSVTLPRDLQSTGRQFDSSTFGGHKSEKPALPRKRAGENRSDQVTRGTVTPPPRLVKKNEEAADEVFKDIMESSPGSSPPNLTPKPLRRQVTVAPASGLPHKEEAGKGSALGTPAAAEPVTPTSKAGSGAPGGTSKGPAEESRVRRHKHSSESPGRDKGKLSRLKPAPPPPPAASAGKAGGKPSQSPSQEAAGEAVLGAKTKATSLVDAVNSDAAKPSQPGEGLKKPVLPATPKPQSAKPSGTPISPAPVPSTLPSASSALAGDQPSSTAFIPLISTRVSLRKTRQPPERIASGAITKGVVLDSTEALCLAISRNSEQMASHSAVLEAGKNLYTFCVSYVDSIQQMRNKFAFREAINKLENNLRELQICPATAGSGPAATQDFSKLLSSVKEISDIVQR
inactive: lapatinib -0.01 | pictilisib -0.094 | [1] 0.135 | duvelisib 0.004 | gandotinib -0.04 | [2] -0.048 | [3] 0.006 | [4] 0.019 | [5] -0.002 | quisinostat -0.074 | tipifarnib -0.074 | [8] 0.08 | [6] 0.022 | [7] -0.009

ARL13B (UniProt Q3SXY8)
UniProt Q3SXY8, sequence (Q3SXY8 whole entry, looked up): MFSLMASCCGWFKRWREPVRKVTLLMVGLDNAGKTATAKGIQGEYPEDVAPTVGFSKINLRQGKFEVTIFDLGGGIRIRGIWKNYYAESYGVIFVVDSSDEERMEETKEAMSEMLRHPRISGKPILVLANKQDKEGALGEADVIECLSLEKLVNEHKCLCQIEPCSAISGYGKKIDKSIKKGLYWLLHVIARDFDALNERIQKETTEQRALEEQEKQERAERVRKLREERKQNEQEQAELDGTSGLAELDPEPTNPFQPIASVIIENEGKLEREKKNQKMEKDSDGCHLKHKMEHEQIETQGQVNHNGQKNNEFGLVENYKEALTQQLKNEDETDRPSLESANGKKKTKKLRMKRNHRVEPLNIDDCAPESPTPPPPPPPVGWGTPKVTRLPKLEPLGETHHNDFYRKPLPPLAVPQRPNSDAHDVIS
active: [1] 0.4
inactive: lapatinib 0.016 | pictilisib -0.074 | crizotinib -0.075 | duvelisib 0.014 | gandotinib -0.23 | doramapimod -0.068 | bafetinib 0.025 | [2] -0.217 | dasatinib 0 | [5] -0.012 | quisinostat -0.313 | [8] 0.095 | [6] 0.131 | [7] 0.013

ACYP2 (UniProt P14621)
UniProt P14621, sequence (P14621 whole entry, looked up): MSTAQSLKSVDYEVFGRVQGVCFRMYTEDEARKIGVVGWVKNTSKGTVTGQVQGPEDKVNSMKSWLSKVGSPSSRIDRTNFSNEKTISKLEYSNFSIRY
inactive: lapatinib -0.049 | pictilisib -0.065 | crizotinib 0.082 | [1] 0.217 | gandotinib -0.076 | doramapimod -0.024 | bafetinib -0.002 | [2] -0.105 | nilotinib -0.008 | [3] -0.079 | [4] 0.097 | quisinostat -0.047 | tipifarnib 0.009 | [8] -0.009 | [6] -0.026 | [7] 0.019

ABCA3 (UniProt Q99758)
inactive: lapatinib 0.025 | pictilisib -0.028 | [1] -0.156 | duvelisib 0.061 | gandotinib 0.113 | tozasertib -0.16 | doramapimod 0.203 | bafetinib -0.006 | [2] -0.075 | dasatinib 0.044 | [5] -0.066 | quisinostat 0.08 | [8] -0.092 | [6] 0.001 | [7] -0.019
active: crizotinib -0.469

ADAM17 (UniProt P78536)
UniProt P78536, sequence (P78536 whole entry, looked up): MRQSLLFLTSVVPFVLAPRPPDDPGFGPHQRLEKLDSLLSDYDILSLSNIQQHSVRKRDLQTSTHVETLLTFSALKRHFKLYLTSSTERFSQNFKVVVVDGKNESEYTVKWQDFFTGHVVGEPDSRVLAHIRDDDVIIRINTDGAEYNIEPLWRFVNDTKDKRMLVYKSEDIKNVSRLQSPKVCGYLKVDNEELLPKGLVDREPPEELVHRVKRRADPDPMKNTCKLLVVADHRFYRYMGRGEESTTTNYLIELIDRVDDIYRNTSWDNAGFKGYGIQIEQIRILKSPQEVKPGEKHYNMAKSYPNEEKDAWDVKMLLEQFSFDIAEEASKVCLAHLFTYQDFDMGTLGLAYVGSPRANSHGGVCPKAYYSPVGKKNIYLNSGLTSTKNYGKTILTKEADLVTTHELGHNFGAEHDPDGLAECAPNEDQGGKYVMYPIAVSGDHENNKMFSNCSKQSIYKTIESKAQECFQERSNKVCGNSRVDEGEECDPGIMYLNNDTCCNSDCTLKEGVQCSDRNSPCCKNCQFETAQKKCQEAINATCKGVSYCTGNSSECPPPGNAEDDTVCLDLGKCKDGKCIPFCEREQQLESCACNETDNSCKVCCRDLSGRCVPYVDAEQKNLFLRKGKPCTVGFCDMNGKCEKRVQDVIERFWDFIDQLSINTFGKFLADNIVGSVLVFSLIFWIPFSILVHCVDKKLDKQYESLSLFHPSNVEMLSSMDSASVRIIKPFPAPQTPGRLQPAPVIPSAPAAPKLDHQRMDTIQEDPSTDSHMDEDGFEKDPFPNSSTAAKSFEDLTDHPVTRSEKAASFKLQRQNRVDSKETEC
inactive: pictilisib 0.032 | crizotinib 0.051 | [1] 0.008 | duvelisib 0.024 | gandotinib 0.054 | tozasertib -0.015 | doramapimod -0.06 | bafetinib 0.019 | [2] 0.099 | nilotinib -0.093 | [3] -0.151 | dasatinib -0.032 | [4] 0.021 | [5] 0.054 | quisinostat 0.01 | tipifarnib 0.039 | [8] 0.002 | [7] -0.012

ABCC5 (UniProt O15440)
UniProt O15440, sequence (O15440 whole entry, looked up): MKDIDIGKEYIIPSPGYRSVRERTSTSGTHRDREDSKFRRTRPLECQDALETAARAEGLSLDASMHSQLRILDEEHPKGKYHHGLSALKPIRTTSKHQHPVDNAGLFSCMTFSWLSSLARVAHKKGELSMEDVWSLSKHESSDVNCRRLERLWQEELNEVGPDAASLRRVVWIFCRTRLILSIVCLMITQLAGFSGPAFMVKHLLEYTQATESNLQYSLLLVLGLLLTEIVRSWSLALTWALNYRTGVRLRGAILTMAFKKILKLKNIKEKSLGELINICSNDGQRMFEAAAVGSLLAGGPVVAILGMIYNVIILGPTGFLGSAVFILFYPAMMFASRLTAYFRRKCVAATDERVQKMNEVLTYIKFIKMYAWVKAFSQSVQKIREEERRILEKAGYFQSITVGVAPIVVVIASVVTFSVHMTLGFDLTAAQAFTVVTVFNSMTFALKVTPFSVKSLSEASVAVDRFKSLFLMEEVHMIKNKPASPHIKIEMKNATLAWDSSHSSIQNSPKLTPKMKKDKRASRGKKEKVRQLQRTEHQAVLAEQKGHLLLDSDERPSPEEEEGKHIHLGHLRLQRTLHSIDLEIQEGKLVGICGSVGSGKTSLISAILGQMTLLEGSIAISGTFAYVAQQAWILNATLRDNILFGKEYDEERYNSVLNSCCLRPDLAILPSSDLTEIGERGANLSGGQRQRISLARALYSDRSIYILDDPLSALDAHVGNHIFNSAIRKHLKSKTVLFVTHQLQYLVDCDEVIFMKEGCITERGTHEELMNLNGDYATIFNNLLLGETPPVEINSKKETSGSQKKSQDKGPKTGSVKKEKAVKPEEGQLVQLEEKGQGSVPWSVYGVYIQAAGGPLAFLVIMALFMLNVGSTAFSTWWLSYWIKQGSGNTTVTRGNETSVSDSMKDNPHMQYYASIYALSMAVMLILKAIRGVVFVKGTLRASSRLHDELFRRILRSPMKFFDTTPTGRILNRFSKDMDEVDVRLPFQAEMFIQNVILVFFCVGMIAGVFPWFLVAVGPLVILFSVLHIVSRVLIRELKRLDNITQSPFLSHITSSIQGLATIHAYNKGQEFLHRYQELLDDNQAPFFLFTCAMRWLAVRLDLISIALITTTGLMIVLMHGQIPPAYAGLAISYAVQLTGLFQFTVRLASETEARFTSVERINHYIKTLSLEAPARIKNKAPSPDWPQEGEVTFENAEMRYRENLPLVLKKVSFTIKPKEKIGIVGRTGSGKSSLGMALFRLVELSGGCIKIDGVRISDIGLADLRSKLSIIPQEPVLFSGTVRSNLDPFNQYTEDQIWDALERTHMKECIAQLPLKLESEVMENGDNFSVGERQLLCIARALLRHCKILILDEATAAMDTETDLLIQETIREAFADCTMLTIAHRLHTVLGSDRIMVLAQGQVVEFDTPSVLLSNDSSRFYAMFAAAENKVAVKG
inactive: lapatinib 0.013 | pictilisib 0.13 | crizotinib 0.014 | [1] -0.038 | duvelisib -0.045 | gandotinib 0.043 | tozasertib -0.016 | doramapimod 0.081 | bafetinib -0.117 | [2] 0.045 | dasatinib 0.105 | [5] -0.047 | quisinostat -0.003 | [8] 0.035 | [6] -0.035 | [7] -0.015

ANKRD10 (UniProt Q9NXR5)
UniProt Q9NXR5, sequence (Q9NXR5 whole entry, looked up): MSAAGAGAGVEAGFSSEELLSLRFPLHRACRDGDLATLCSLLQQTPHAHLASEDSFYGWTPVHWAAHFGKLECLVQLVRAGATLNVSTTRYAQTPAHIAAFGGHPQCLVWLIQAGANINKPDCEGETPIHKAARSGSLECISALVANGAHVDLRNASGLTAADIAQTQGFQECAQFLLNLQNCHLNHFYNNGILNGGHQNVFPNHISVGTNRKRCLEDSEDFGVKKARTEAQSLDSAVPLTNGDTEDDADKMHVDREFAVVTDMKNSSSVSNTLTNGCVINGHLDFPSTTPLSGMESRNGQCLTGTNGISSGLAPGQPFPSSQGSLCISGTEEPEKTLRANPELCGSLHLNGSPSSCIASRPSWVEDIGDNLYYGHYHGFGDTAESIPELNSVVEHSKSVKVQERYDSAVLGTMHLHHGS
inactive: lapatinib -0.074 | pictilisib 0.184 | crizotinib 0.017 | [1] -0.032 | duvelisib -0.052 | gandotinib -0.088 | doramapimod -0.079 | bafetinib -0.112 | [2] 0.007 | nilotinib -0.042 | [3] -0.021 | dasatinib -0.05 | [4] 0.021 | [5] 0.012 | quisinostat 0.001 | tipifarnib -0.028 | [8] 0.036 | [6] 0.168 | [7] -0.029

AIMP2 isoform 2 (UniProt Q13155)
UniProt Q13155, sequence (Q13155 whole entry, looked up): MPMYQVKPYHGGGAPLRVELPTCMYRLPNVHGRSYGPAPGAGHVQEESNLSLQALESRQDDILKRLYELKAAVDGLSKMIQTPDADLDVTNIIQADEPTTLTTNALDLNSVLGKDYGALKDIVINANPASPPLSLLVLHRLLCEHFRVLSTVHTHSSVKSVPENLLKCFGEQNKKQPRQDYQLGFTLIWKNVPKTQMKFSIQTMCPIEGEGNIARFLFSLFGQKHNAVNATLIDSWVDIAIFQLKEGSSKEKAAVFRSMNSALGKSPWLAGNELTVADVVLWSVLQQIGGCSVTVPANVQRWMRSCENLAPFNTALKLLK
inactive: lapatinib -0.058 | pictilisib -0.148 | crizotinib -0.036 | doramapimod -0.019 | bafetinib -0.082 | quisinostat -0.106 | [8] 0.067 | [6] 0.017
